The panel holds about 83,000 compounds, 20% with a hit somewhere; the sample as a whole holds those more often.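 Method: cells in 96-well plates; compound added at one concentration; 48 h incubation; percent growth measured; values under 10 scored active.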 Values without a mark were called inactive. Calls of active or inactive are those of the source.
Legend:
Assay in all cases: NCI-60 one-dose screen, 48 h (100 = growth as untreated, 0 = no growth, -100 = all killed)
Settings in all cases: 10 µM
NCI-H23 lung = system: NCI-H23 lung
NCI-H226 lung = system: NCI-H226 lung
HOP-62 NSCLC = system: HOP-62 NSCLC
NCI-H460 lung = system: NCI-H460 lung
HOP-92 NSCLC = system: HOP-92 NSCLC
NCI-H522 lung = system: NCI-H522 lung
A549/ATCC NSCLC = system: A549/ATCC NSCLC
786-0 renal = system: 786-0 renal
COLO 205 colon = system: COLO 205 colon

Structure (SMILES)	growth (NCI-H23 lung)	growth (NCI-H226 lung)	growth (HOP-62 NSCLC)	growth (NCI-H460 lung)	growth (HOP-92 NSCLC)	growth (NCI-H522 lung)	growth (A549/ATCC NSCLC)	growth (786-0 renal)	growth (COLO 205 colon)
O=C1/C=C/[C@@H](O)[C@@H]2C[C@@H](O)C[C@H]2/C=C/CCC[C@H](C(F)(F)F)O1	-30.8% (active)	-46.7% (active)	33%	59.2%	-2.27% (active)	-27.6% (active)	33.4%	-11.6% (active)	-44.6% (active)
CC(CN(C)C)Oc1ccc(OC(C)CN(C)C)c2c1C(=O)c1ccccc1C2=O (stereo unspecified)	41.6%	44.5%	49.3%	17.2%	49.1%	41.1%	22.5%	51%	3.02% (active)
CC1OC2CC(=O)OC2C2=C1C(=O)c1c(O)c3c(c(O)c1C2=O)C1CC(O)C3(O)C(C)O1 (stereo unspecified)	-34.2% (active)	-69% (active)	-49.5% (active)	2.35% (active)	-13% (active)	-66.4% (active)	2.66% (active)	-12.3% (active)	-73.5% (active)
NS(=O)(=O)Oc1ccc(NC(=O)C2CCCCCC2)cc1	97.4%	100%	99.3%	106%	98.9%	95.6%	96%	107%	112%
Cc1c(O)c(=O)ccn1C1CCC(CC2CCC(n3ccc(=O)c(O)c3C)CC2)CC1 (stereo unspecified)	39.5%	42.1%	36.2%	12.5%	51.8%	31.3%	46.4%	46.5%	23.5%
CC(C)C[C@H](NC(=O)Cn1cccc(CNC(=O)c2ccccc2)c1=O)B(O)O	23.7%	-66% (active)	5.64% (active)	27.8%	-11.3% (active)	-9.79% (active)	43.9%	29.5%	30.6%
CCOC(=O)/C(=C(\C)N)C1CC(=O)NC1=O (stereo unspecified)	96.3%	97.3%	107%	101%	112%	102%	101%	101%	109%
Nc1nc(N)c(N)c(Nc2ccc(CCO)cc2)n1	98.3%	96.2%	95.6%	108%	118%	91.9%	102%	109%	95.5%
COc1ccc(/C=C/C(=O)C(=O)/C=C/c2ccc(OC)c(OC)c2)cc1OC	21.6%	38.9%	93.2%	51.7%	109%	47.8%	69.9%	3.43% (active)	-20.8% (active)
CC(=O)OC/C=C(/C)C[P+](c1ccccc1)(c1ccccc1)c1ccccc1	80.1%	66%	65.6%	40.3%	64.3%	74.6%	64.6%	74.5%	48.3%
CN1CCN(CC(=O)Nc2cccc(-n3cc(-c4ccncc4)c(-c4ccc(Cl)c(O)c4)n3)c2)CC1	50.4%	74.3%	58.6%	13.3%	15.4%	18.1%	29.3%	33.6%	13.5%
Cc1cc(SC#N)cc(C(C)(C)C)c1O	93.1%	102%	100%	104%	81.7%	68.1%	81.9%	101%	101%
OCC1OC2C(NC(=S)N2c2ccccc2)C(O)C1O (stereo unspecified)	102%	95.5%	101%	105%	90.5%	104%	93.9%	110%	105%
CC(C)N(CCOc1cccc(-c2nc3sccn3c2-c2ccnc(S(C)(=O)=O)n2)c1)C(C)C	96.1%	67.5%	103%	94.7%	43.5%	82%	104%	97.3%	97.6%
